BAZ2B block: qHTS Assay for Inhibitors of BAZ2B; Potency, µM (series often up to 114 µM), inactives show top-dose activity change, negative = inhibition, most hits filed as inhibitors; 360,000 tested, 4.4% active; AlphaScreen BAZ2B-H3K14Ac peptide displacement; note: potency is the fitted concentration of half-maximal effect; % is set by controls: 0 for no effect and ±100 for the full control effect; nearly all actives have a fitted effect of over 60% in size
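Complex of BAZ2B and biotin-H3K14Ac (50 nM apiece) forms over 30 min at RT, then faces library compounds up to 110 uM for another 30 min; AlphaScreen beads added, 20 min dark incubation, luminescence read.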
G9a inh: qHTS Assay for Inhibitors of Histone Lysine Methyltransferase G9a | Potency, µM (series often up to 102 µM), without a hit: at the highest dose activity, negative = inhibition, most hits filed as inhibitors | 350,000 tested, 8.8% active | G9a H3K9 monomethylation, AlphaScreen, 2 h | Histone-lysine N-methyltransferase EHMT2 (Homo sapiens), Q96KQ7 | AID 504332, 2011; note: potency is the fitted concentration of half-maximal effect; % is set by controls: 0 for no effect and ±100 for the full control effect; nearly all actives have a fitted effect of over 75% in size
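Chemiluminescent proximity detection of H3K9 monomethylation, read after 10 min bead incubation in the dark. Reaction: 20 nM G9a, 500 nM biotin-H3K9 peptide, 20 uM SAM cofactor, 2 h, room temperature, following 15 min enzyme-compound preincubation.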
PI5P4K alpha inh: qHTS for Inhibitors of phosphatidylinositol 5-phosphate 4-kinase (PI5P4K) | Phosphatidylinositol 5-phosphate 4-kinase type-2 alpha (Homo sapiens), P48426 | PI5P4Kalpha enzyme, ADP-Glo luminescence, 60 min; hits give low values | max response, % | 330,000 tested, 1.2% active | AID 652105, 2013; active = max response of -50% or lower; inconclusive = between -30% and -50%; inactive = -30% or higher; note: value at the top dose of about 77 µM; % is set by controls: 0 for no effect and ±100 for the full control effect
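Reactions run in 0.038 M HEPES pH 7.4, 0.28 mM EGTA, 0.1% CHAPS and 5% DMSO, with PI5P4Kalpha, substrate, compound and 5 microM ATP final, one hour at room temperature. Readout is ADP-Glo luminescence.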
HP1b chromo inh: HTS for Inhibitors of HP1-beta Chromodomain Interactions with Methylated Histone Tails | Chromobox protein homolog 1 (Homo sapiens), P83916 | AlphaScreen HP1-beta / biotin-H3K9me3 peptide binding | Potency, µM (highest dose often 114 µM), for inactives: at the highest dose activity change, negative = inhibition, usual class: inhibitors | 390,000 tested, 0.56% active; note: potency is the fitted concentration of half-maximal effect; nearly all actives have a fitted effect of over 70% in size
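HP1-beta protein (50 nM final) preincubated 30 min at room temperature with biotinylated H3(1-18)K9me3 peptide (50 nM) in PBS pH 7.4, 0.01% Tween-20, then compound added for 30 min. AlphaScreen streptavidin donor/nickel chelate acceptor beads (10 ug/mL final), 30 min dark, luminescence read.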
JMJD2A Tudor: qHTS Assay for Inhibitors of JMJD2A-Tudor Domain | 390,000 tested, 4.4% active | AlphaScreen JMJD2A-Tudor / H3K4me3 peptide binding | Potency, µM (titrated, usually from 114 µM), without a hit: at the top dose activity change, negative = inhibition, hits mostly inhibitors | Lysine-specific demethylase 4A (Homo sapiens), O75164; note: potency is the fitted concentration of half-maximal effect; % is set by controls: 0 for no effect and ±100 for the full control effect; nearly all actives have a fitted effect of over 50% in size
PLK1 PBD inh: qHTS for Inhibitors of PLK1-PDB (polo-like kinase 1 - polo-box domain): Primary Screen; Serine/threonine-protein kinase PLK1 (Homo sapiens), P53350; Plk1 PBD binding of FITC phosphopeptide, fluorescence polarization; Potency, µM, inactives show max response, negative = inhibition, most hits filed as inhibitors; 360,000 tested, 2.8% active; AID 720504, 2013; note: potency is the fitted concentration of half-maximal effect; series mostly up to about 57 µM; % is set by controls: 0 for no effect and ±100 for the full control effect; nearly all actives have a fitted effect of over 65% in size
Target sequence (P53350 whole entry, looked up, the tested form may be a part): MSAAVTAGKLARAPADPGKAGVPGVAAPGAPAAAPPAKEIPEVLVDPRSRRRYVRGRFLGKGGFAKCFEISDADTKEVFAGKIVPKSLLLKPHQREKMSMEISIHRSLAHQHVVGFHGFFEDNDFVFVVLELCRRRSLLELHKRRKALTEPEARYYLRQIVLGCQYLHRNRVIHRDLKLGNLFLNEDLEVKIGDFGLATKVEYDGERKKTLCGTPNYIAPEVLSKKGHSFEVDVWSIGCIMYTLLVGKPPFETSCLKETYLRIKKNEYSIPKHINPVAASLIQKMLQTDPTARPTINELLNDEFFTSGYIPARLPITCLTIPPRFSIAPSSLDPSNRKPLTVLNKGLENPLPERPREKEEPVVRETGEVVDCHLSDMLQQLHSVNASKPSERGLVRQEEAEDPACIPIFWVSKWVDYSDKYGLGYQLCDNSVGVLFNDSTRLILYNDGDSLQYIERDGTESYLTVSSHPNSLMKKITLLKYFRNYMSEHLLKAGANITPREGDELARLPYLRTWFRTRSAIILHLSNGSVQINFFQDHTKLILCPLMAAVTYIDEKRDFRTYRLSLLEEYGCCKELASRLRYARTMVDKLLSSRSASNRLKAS
* hit, by the source's call; [ ] = dose if it differs, or a comment. A selection: hits, their analogues and other compounds. The true share with any hit is near 12%. Unless noted, calls come from the whole dose curve; as a rule, active = well fitted curve in the direction sought with a large enough effect; inconclusive = small, poorly fitted or top-dose-only effect, or another doubt; inactive = no such curve, though single readings can be large; an effect the other way counts as inactive or inconclusive.

Screening CN1C(=O)Nc2cccc3cccc1c23 returned BAZ2B block -20%, G9a inh -14%, PI5P4K alpha inh -1, HP1b chromo inh 17%, JMJD2A Tudor -6% and PLK1 PBD inh -2%.
Screening CC1=CC(=O)C(C(C)C)=C/C1=C(\c1cc(C(C)C)c(OP(=O)(O)O)cc1C)c1ccccc1C(=O)O returned BAZ2B block -1%, G9a inh -5%, PI5P4K alpha inh 1, HP1b chromo inh 8%, JMJD2A Tudor -2% and PLK1 PBD inh inconclusive.
`COc1ccc(C2=C(N)c3ccccc3C2=O)cc1` gave BAZ2B block -30%, G9a inh inconclusive, HP1b chromo inh 6%, JMJD2A Tudor -17% and PLK1 PBD inh -9%.
For O=C(Nc1ccccc1)Nc1ccc2nnsc2c1 the results were BAZ2B block 5%, G9a inh 37%, PI5P4K alpha inh -9, HP1b chromo inh -19%, JMJD2A Tudor 79µM* and PLK1 PBD inh 30µM*.
`O=C(Nc1cccc2ncccc12)c1ccc2c(c1)OCCO2` gave BAZ2B block -3%, G9a inh -34%[12.7 µM], PI5P4K alpha inh 2, HP1b chromo inh 34%, JMJD2A Tudor -8% and PLK1 PBD inh -5%.
For CCOc1cc(C(=O)OCC(=O)Nc2ncc(Cl)c(C)c2Cl)ccc1OCC(=O)N1CCOCC1 the results were BAZ2B block 4%, G9a inh 45µM*, PI5P4K alpha inh -12, HP1b chromo inh 13%, JMJD2A Tudor -13% and PLK1 PBD inh -11%.
Screening O=c1cc(-c2ccccc2)ss1 returned PI5P4K alpha inh -16, HP1b chromo inh inconclusive, JMJD2A Tudor -14% and PLK1 PBD inh 12µM*.
For CC(Sc1nnc(N)s1)C(=O)c1c(N)n(C)c(=O)n(C)c1=O (stereo not drawn) the results were BAZ2B block 7%, G9a inh 50µM*, PI5P4K alpha inh 9, HP1b chromo inh 8%, JMJD2A Tudor -10% and PLK1 PBD inh -11%.
`Cc1cc(C)c2nc(N(CCCN(C)C)C(=O)c3ccc4c(c3)OCCO4)sc2c1` gave BAZ2B block -13%, G9a inh 50µM*, PI5P4K alpha inh 1, HP1b chromo inh -14%, JMJD2A Tudor inconclusive and PLK1 PBD inh -13%.
`Cc1ccc(NC(=O)C(=O)NCCCN2CCOCC2)cc1C` gave BAZ2B block -1%, G9a inh 2%[59 µM], HP1b chromo inh 54% and JMJD2A Tudor 5%.
O=C1c2cccc(-c3ccc(C(F)(F)F)cc3)c2C2CC=CCN12 (stereo not drawn) was read as PI5P4K alpha inh 1 and PLK1 PBD inh -7%.
`CCCCNC(=O)CSc1nnc(-c2cccc(S(=O)(=O)N3CCOCC3)c2)o1` gave BAZ2B block -2%, G9a inh 16%[59 µM], PI5P4K alpha inh 0, HP1b chromo inh 29%, JMJD2A Tudor -14% and PLK1 PBD inh 4%.
`COc1cccc(CN2CCNC(=O)C2CC(=O)NCCn2ccc3ccccc32)c1OC` (stereo not drawn) gave BAZ2B block inconclusive, G9a inh 40µM*, PI5P4K alpha inh -13, HP1b chromo inh 12%, JMJD2A Tudor inconclusive and PLK1 PBD inh -17%.
For O=C1/C(=C\c2ccc(Br)o2)SC(=Nc2ccccc2)N1c1ccccc1 the results were BAZ2B block 8.9µM*, G9a inh 40µM*, HP1b chromo inh -32%, JMJD2A Tudor 25µM* and PLK1 PBD inh -7%.
For CCCC1(c2ccccc2)NC(=O)N(CC(=O)N(C)Cc2c(F)cccc2Cl)C1=O (stereo not drawn) the results were BAZ2B block -13%, G9a inh 18%[59 µM], PI5P4K alpha inh 1, HP1b chromo inh -12%, JMJD2A Tudor 25µM* and PLK1 PBD inh 24µM*.
For CCOC(=O)C1CCCN(Cc2ccc3c(c2)OCO3)C1 (stereo not drawn) the results were BAZ2B block 50µM*, G9a inh 8.9µM*, HP1b chromo inh 25µM*, JMJD2A Tudor 2.5µM* and PLK1 PBD inh 0%.
`COC(=O)c1ccccc1OCCCN(C)C` gave BAZ2B block 79µM*, G9a inh 8.9µM*, PI5P4K alpha inh -3, HP1b chromo inh inconclusive, JMJD2A Tudor 89µM* and PLK1 PBD inh -9%.
CN(C)CCSc1nc(-c2ccccc2)nc2c1COC(C)(C)C2 was read as BAZ2B block 0%, G9a inh -38%[59 µM], HP1b chromo inh -6%, JMJD2A Tudor -28% and PLK1 PBD inh -7%.
`C#CCOc1c(Br)cc(C2C(C(=O)OC)=C(C)NC3=C2C(=O)c2ccccc23)cc1OCC` (stereo not drawn) gave BAZ2B block inconclusive, G9a inh 10µM*, HP1b chromo inh inconclusive and JMJD2A Tudor 11µM*.
C=C(C)C1COc2cc3oc(=O)ccc3cc2O1 (stereo not drawn) was read as G9a inh -32%[2.33 µM].
For O=C1c2ccccc2C(=O)N1CCCc1nc(-c2ccccn2)no1 the results were BAZ2B block inconclusive, G9a inh 22%[59 µM], PI5P4K alpha inh -7, HP1b chromo inh -14%, JMJD2A Tudor 79µM* and PLK1 PBD inh 30µM*.
Screening Cc1ccc2c(c1)N/C(=C(\C=C(/Cl)[N+](=O)[O-])[N+](=O)[O-])N2 returned BAZ2B block -27% and G9a inh 22µM*.
`O=C(NCc1cccc(C(F)(F)F)c1)c1csc([C@H]2C[C@H](O)[C@@H](CO)O2)n1` gave PI5P4K alpha inh -2 and PLK1 PBD inh -8%.
O=C(Oc1cccc(C(=S)N2CCOCC2)c1)c1ccc([N+](=O)[O-])cc1 was read as BAZ2B block inconclusive, G9a inh 32µM*, PI5P4K alpha inh -8, HP1b chromo inh inconclusive, JMJD2A Tudor inconclusive and PLK1 PBD inh -22%.
`COc1cc(F)cc(F)c1[S+](=O)([O-])N1CCN([S+](=O)([O-])c2ccc3c(c2)OCCO3)CC1` gave JMJD2A Tudor -2%.
For CCCC(=O)n1nc(-c2ccco2)nc1NCc1ccccc1Cl the results were BAZ2B block 1%, G9a inh 2%[59 µM], HP1b chromo inh 45% and JMJD2A Tudor -4%.
For COc1cc(C(=O)Nc2nnc(SC)s2)c([N+](=O)[O-])cc1OC the results were BAZ2B block -20%, G9a inh 32µM*, PI5P4K alpha inh 8, HP1b chromo inh 28%, JMJD2A Tudor -14% and PLK1 PBD inh -8%.
Screening Cc1ccc(NC(=O)N2CCc3cc(S(=O)(=O)N4CCC(C)CC4)ccc32)cc1F returned BAZ2B block -2%, G9a inh -15%[59 µM], HP1b chromo inh 27% and JMJD2A Tudor 1%.
For COc1cccc(-n2c(CCn3nc(C)c([N+](=O)[O-])c3C)n[nH]c2=S)c1 the results were BAZ2B block 7%, G9a inh 25µM*, PI5P4K alpha inh -10, HP1b chromo inh inconclusive, JMJD2A Tudor 11µM* and PLK1 PBD inh -15%.
Screening CCC(CC)CN1CCC(CN2C(=S)NC[C@@H]2[C@@H](C)CC)CC1 returned PI5P4K alpha inh 7, HP1b chromo inh 37%, JMJD2A Tudor -9% and PLK1 PBD inh -3%.
Screening O=C(NC(=S)N1CCN(c2ccc(F)cc2)CC1)c1cccs1 returned BAZ2B block inconclusive, G9a inh 50µM*, PI5P4K alpha inh 1, HP1b chromo inh 13%, JMJD2A Tudor -32% and PLK1 PBD inh -1%.
